Compound activity as filed in PubChem BioAssay.
MITF inh = MITF inhibitors, primary screen, biochemical, AlphaScreen, human | Microphthalmia-associated transcription factor (Homo sapiens), O75030 | inhibition, % at 2.6 µM | AlphaScreen MITF homodimerization, bead proximity signal | AID 1259374, 2018 | hit rate 0.91% among 650,000; in the data active = inhibition above about 50%;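 note: 0% = vehicle wells with protein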
TEAD-YAP block = TEAD-YAP interaction inhibition, primary screen, TEAD-YAP interaction inhibitor project, luminescence, HEK-TIYL cells; hit rate 1.4% among 640,000; TEAD-Gal4/YAP UAS-luciferase luminescence; AID 1259422, 2018; inhibition, % at 9.12 µM; in the data active = inhibition above about 32%;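 note: 0% = median of test compound wells and 100% = reference inhibitor wells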
FBW7 act = FBW7 E3 ligase activators, primary screen, biochemical, AlphaScreen, human; normalized activity (activation), % at 26.1 µM; AID 1259310, 2017; AlphaScreen FBW7–phospho-cyclin E peptide binding, activator screen; F-box/WD repeat-containing protein 7 (Homo sapiens), Q969H0; hit rate 0.13% among 650,000; in the data active = normalized activity above about 1.9%;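 note: purified mutant Fbw7 with reduced substrate affinity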
GPR151 activ = activators of human GPR151, primary screen, cell-based, PathHunter beta-arrestin, luminescence; G-protein coupled receptor 151 (Homo sapiens), Q8TDV0; PathHunter beta-arrestin GPR151 cells; activation, % at 11.2 µM; hit rate 1% among 650,000; in the data active = activation above about 4.9%;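 note: 0% = median of compound wells and 100% = cells with positive control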
Target sequence (Q8TDV0 whole entry, looked up): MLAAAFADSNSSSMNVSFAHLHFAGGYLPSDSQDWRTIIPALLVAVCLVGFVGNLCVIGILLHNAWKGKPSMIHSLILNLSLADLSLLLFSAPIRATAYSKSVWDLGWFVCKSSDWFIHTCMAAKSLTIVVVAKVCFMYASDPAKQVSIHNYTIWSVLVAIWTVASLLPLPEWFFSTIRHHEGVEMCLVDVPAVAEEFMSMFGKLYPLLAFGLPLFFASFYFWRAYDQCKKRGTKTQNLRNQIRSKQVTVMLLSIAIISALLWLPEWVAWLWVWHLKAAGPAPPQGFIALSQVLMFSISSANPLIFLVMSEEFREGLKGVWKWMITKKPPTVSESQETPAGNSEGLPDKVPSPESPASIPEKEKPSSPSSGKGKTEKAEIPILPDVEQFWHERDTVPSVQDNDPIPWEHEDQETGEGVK
An asterisk follows results filed as active. An excerpt weighted towards active compounds, which were near 3.5% of everything screened.

SMILES	MITF inh	TEAD-YAP block	FBW7 act	GPR151 activ
NS(=O)(=O)c1ccc(NC(=O)c2cc(-c3ccccc3)nc3ccccc23)cc1	19	2	1.9*	-1
CCOC(=O)CSC1=C(C#N)C(c2ccccc2F)CC(=O)N1 (stereo not given)	14	48*	0	1
Nc1nc(NCCN2CCOCC2)nc2c1ncn2-c1ccsc1	-1	4	0	1
Cc1nc(NC(=O)c2ccco2)ccc1I	7	39*	0	-7
COCCn1c(=O)n(CC(=O)N2CCCCC2)c2cccnc21	-2	-6	0	-2
COc1ccc(/C=C(\C#N)C(=O)OCC(=O)NC23CC4CC(CC(C4)C2)C3)cc1	17	1	1	1
COc1ccc(NC(=O)c2ccc3c(c2)OCCO3)cc1	-3	75*	0	-5
COc1ccccc1NC1=C(N2CCCCC2)C(=O)c2ccccc2C1=O	-2	62*	0	2
O=C(CN1CCOCC1)Nc1ccc([N+](=O)[O-])cc1C(=O)Nc1ccccc1F	4	6	0	3
Cc1cccc(N(CC(=O)N2CCCC2)S(=O)(=O)c2ccccc2)c1C	13	-6	0	-1
COc1ccc(N(C)S(=O)(=O)c2ccc3c(c2)oc(=O)n3C)cc1	20	3	0	1
COc1ccc(C(F)(F)F)cc1N/C=C(\C#N)C(N)=S	15	2	0	0
CCOC(=O)CCCN(Cc1ccc(F)cc1)S(=O)(=O)c1ccc(F)c(C)c1	13	5	0	3
O=C(Oc1ccc(N2C(=O)C=CC2=O)cc1)c1cccc2ccccc12	14	10	1.9*	0
O=C(c1ccccc1Br)N1CCN(c2ccc(Cl)cc2[N+](=O)[O-])CC1	12	6	1	-1
COCc1cc(C)nc2sc3c(=O)n(-c4ccc(C)cc4C)nnc3c12	16	5	0	1
O=C(/C=C/c1ccccc1)NCc1ccco1	-6	-24	0	0
COc1cc(Br)ccc1NS(=O)(=O)c1ccc(Cl)cc1	-2	5	0	0
Cc1ccc(-c2csc(NC(=O)Cc3ccccc3)c2C(=O)O)cc1	-8	4	0	-1
Cc1[nH]n2c(=O)cc(C(C)(C)C)nc2c1-c1cccs1	13	50*	0	-1
CN(CC1COCCO1)C(=O)c1cc(COc2ccc3ncccc3c2)on1 (stereo not given)	1	50*	0	3
COc1ccccc1NC(=O)Cc1nn(C)c(=O)c2ccccc12	13	36*	0	0
CCOC(=O)c1cc2c(c(CSc3nc4sc(C(=O)OCC)c(C)c4c(=O)n3CCc3ccccc3)c1)OCOC2	4	11	0	-1
O=C(Nc1ccc(Oc2ccccc2)cc1)c1ccc2c(=O)n(-c3cc(C(F)(F)F)ccc3Cl)c(=S)[nH]c2c1	-7	36*	0	0
CCOc1ccc(Nc2nc(Nc3ccc(OCC)cc3)nc(Sc3nc4ccccc4s3)n2)cc1	-9	3	0	0
SMILES	MITF inh	TEAD-YAP block	FBW7 act	GPR151 activ
O=C(Nc1nc(-c2ccc3ccccc3c2)cs1)c1cc([N+](=O)[O-])ccc1Cl	1	37*	0	0
Nc1cccc(C(=O)Nc2ccc(O)cc2)c1	5	12	0	-1
O=C(Nc1ccc(-n2cccn2)cc1)C1CCN(Cc2nc3c(s2)CCCC3)CC1	-5	38*	0	0
CC(C)(C)c1ccc(-c2csc(NC(=O)c3cc([N+](=O)[O-])ccc3Cl)n2)cc1	3	43*	0	0
COc1cc(S(=O)(=O)N2CCc3ccccc32)c(OC)cc1Cl	-3	45*	0	1
CN=c1scc(-c2ccccc2)n1/N=C/c1ccsc1	29	99*	0	-2
O=C(O)CCC(=O)Nc1ccc(-c2nc3cc4ccccc4cc3[nH]2)cc1	-2	-33	0	0
CCC(=O)Nc1ccc2nn(-c3ccccc3)nc2c1	0	37*	0	-2
O=Cc1ccc(OCCOC(=O)Nc2cccc(Cl)c2)cc1	9	-11	0	-1
